From PubChem BioAssay
TGFb inhibitor – qHTS for Inhibitors of TGF-b; HepG2 CAGA-GFP TGF-b/SMAD3 reporter, GFP fluorescence, 18 h; TGF-beta stimulated, 500 pg/mL final; Potency, µM (top dose mostly 46.1 µM), inactives show at the highest dose activity, negative = inhibition, most hits filed as inhibitors; hit rate 1.2% among 410,000; further: potency means the concentration at half of the fitted maximal effect; on the % scale 0 is the no-effect control and ±100 the full control effect; nearly all actives have a fitted effect of over 65% in size
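Per well, imaged GFP fluorescence of HEPG2 CAGA-GFP cells gives the signal; cells get compound, then TGF-beta (500 pg/mL final), 18 h at 37 degrees C; %Activity versus -TGF-beta and +DMSO controls.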
HepG2 viability – qHTS for Inhibitors of TGF-b: Cytotox Counterscreen. HepG2 CAGA-GFP viability, ATP luminescence, 18 h. hit rate 0.76% among 410,000. AID 588856, 2011. Potency, µM (doses to about 46.1 µM), without a hit: top-dose activity change, negative = cytotoxicity, usual class: cytotoxic; further: potency means the concentration at half of the fitted maximal effect
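HepG2 CAGA-GFP cells (1000/well, DMEM with 1% FBS) received compound, then TGF-beta at 500 pg/mL final, and were incubated 18 hours at 37 degrees C. Viability was read by CellTiter-Glo luminescence. Media-only wells were set as complete cell-killing and DMSO as no toxicity.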
TDP1 inh – qHTS Assay for Inhibitors of Tyrosyl-DNA Phosphodiesterase (TDP1) | AID 485290, 2010 | hit rate 0.28% among 350,000 | recombinant TDP1, AlphaScreen DNA substrate cleavage | Tyrosyl-DNA phosphodiesterase 1 (Homo sapiens), Q9NUW8 | Potency, µM (series often up to 130 µM), for the others: at the top dose activity change, negative = inhibition, hits mostly inhibitors; further: potency means the concentration at half of the fitted maximal effect; on the % scale 0 is the no-effect control and ±100 the full control effect; nearly all actives have a fitted effect of over 40% in size
Target sequence (Q9NUW8 whole entry, looked up): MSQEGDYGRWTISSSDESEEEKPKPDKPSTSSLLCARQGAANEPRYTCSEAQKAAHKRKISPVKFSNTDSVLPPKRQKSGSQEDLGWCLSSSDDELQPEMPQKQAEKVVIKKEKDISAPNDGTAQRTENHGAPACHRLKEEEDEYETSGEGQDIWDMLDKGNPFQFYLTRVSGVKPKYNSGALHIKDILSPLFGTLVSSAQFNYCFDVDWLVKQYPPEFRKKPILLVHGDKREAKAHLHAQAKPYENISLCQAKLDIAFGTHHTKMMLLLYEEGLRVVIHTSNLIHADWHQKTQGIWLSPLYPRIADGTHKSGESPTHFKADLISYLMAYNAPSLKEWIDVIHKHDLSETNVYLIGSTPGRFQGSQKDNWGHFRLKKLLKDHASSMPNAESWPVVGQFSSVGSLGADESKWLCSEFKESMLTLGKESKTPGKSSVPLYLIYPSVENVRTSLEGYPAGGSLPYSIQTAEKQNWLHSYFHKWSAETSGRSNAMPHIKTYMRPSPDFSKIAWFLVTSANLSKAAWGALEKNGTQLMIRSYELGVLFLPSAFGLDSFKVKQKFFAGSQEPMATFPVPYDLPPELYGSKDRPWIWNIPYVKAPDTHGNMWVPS
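Compounds were preincubated with Tdp1 (1 nM final) for 15 min at room temperature before substrate (15 nM final) started a 5 min reaction; beads (10 ug/ml final) were then added for 10 min before AlphaScreen detection.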
DT40 TDP1 no CPT – qHTS for Inhibitors of human tyrosyl-DNA phosphodiesterase 1 (TDP1): qHTS in cells in absence of CPT; DT40 Tdp1-/- hTDP1 cells, no CPT, ATP luminescence, 48 h; Potency, µM (top dose mostly 46.2 µM), without a hit: at the top dose activity change, negative = growth inhibition, most hits filed as inhibitors; hit rate 15% among 420,000; AID 686978, 2013; further: potency means the concentration at half of the fitted maximal effect; on the % scale 0 is the no-effect control and ±100 the full control effect; nearly all actives have a fitted effect of over 55% in size
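Seeded 400 DT40-hTDP1 cells/well (vehicle DMSO, no 20 nM CPT); pinned compounds; ≥48 hr at 37 °C; CellTiter-Glo luminescence as viability measure.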
TDP1 cell CPT – qHTS for Inhibitors of human tyrosyl-DNA phosphodiesterase 1 (TDP1): qHTS in cells in presence of CPT; chicken DT40 Tdp1-/-;hTDP1 cells + 20 nM CPT, ATP luminescence, 48 h; Potency, µM (titrated, usually from 46.2 µM), for inactives: at the highest dose activity change, negative = growth inhibition, most hits filed as inhibitors; hit rate 12% among 420,000; AID 686979, 2013; further: potency means the concentration at half of the fitted maximal effect; on the % scale 0 is the no-effect control and ±100 the full control effect; nearly all actives have a fitted effect of over 55% in size
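Chicken DT40 Tdp1-/- cells stably complemented with human TDP1 were seeded at 400 cells/well in medium containing 20 nM camptothecin, exposed to pin-transferred compounds, and grown at 37 °C for at least 48 hr. Viability was read as ATP luminescence.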
IL1B secr inh – qHTS for Inhibitors of Inflammasome Signaling: IL-1-beta AlphaLISA Primary Screen; THP-1 LPS/ATP IL-1B secretion, AlphaLISA, 16 h; hits give low values; activity change, % at 57.5 µM; hit rate 4.7% among 360,000; in the data active means activity change below about -50%; inconclusive means mostly about -30% to -49%; further: on the % scale 0 is the no-effect control and ±100 the full control effect
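Secreted IL-1B measured by AlphaLISA bead assay after 16 h compound exposure of THP-1 cells; compounds (final up to 57.5 uM) added 1 h before LPS (250 ng/mL) and ATP (1.25 mM) stimulation; lower signal means less secretion.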
Active calls of the source: *; ? = inconclusive; . = no result given; [ ] = another dose, or the depositor's remark. A selection: hits, their analogues and other compounds. The true share with any hit is near 19%. Unless noted, the call rests on the fitted dose curve; in most records, active means well fitted curve in the direction sought with a large enough effect; inconclusive means small, poorly fitted or top-dose-only effect, or another doubt; inactive means no such curve, though single readings can be large; an effect the other way counts as inactive or inconclusive.

SMILES	TGFb inhibitor	HepG2 viability	TDP1 inh	DT40 TDP1 no CPT	TDP1 cell CPT	IL1B secr inh
NCc1nc2cccnc2n1Cc1ccccc1Cl	-4.2%	1.4%	4.7%	-1.4%	-1.5%	.
COc1ccc([C@H]2CC(=O)C=C(c3ccc(Br)c4ccccc34)C2)cc1	1.0%	-10.4%	0.1%	-2.3%	-4.2%	-5.4
CC(C)Oc1ccc(/C=N/NC(=O)c2ccc(N(Cc3ccccc3)S(C)(=O)=O)cc2)cc1	-0.6%	5.7%	8.1%	?	?	-9.7
C=CCNC(=O)/C(C#N)=C/c1ccccc1OCc1ccc(C(=O)OC)cc1	?	-28.5%	0.6%	7.31µM*	2.91µM*	-3.1
COc1ccc(NC(=O)C2CC(=O)n3cnnc3S2)cc1 (stereo not given)	3.9%	-9.3%	.	4.61µM*	2.31µM*	-3.8
Cc1cc(N2CCC(C(=O)Nc3ccc(F)cc3)CC2)nc(-c2ccccc2)n1	?	-19.6%	0.0%	18.4µM*	-22.4%	-53.3*
COC(=O)C1CCN(Cc2ccc3c(c2)CN(C(=O)c2cc(C4CC4)on2)CCO3)CC1	.	.	.	-18.8%	15.7%[9.04 µM]	.
COc1ccc(Cl)cc1NC(=O)CNc1ccccc1CN(C)C1CCCCC1	-17.3%	-1.0%	0.0%	?	?	-214.3*
O=C1CN(C(=O)c2ccc(Br)o2)C(c2ccccc2)c2cc(Cl)ccc2N1 (stereo not given)	?	-39.1%	8.6%	?	14.6µM*	-19.0
CCCc1ccc2oc(C(=O)NCCN3CCCC(O)C3)c(C)c2c1 (stereo not given)	4.1%	-16.6%	4.3%	?	?	-66.3*
COc1ccc(Cl)cc1NC(=O)C1COc2ccccc2O1 (stereo not given)	-12.3%	-18.1%	-4.6%	?	-29.9%	0.0
OCc1ccccc1OCCCOc1cccc2cccnc12	0.0%	-15.5%	5.7%	-10.1%	-1.2%	-18.3
CCOC(=O)CNC(c1ccccc1)c1cc(Br)ccc1NC(=O)c1cccc(Cl)c1 (stereo not given)	-19.4%	-29.7%	-8.4%[12.3 µM]	23.1µM*	?	.
COc1ccc(N(C(=O)COc2ccccc2OC)S(=O)(=O)c2ccc(C)cc2)cc1	?	-15.8%	0.0%	-25.1%	-5.7%	37.2
C[C@@H]1CN([C@@H](C)CO)C(=O)CCCn2nncc2CO[C@@H]1CN(C)S(=O)(=O)c1cccs1	-0.7%	7.8%	.	?	13.3%	16.6
COC(=O)c1cc(CNC(=O)c2cccc(C)c2)cc(NC(=O)c2ccncc2)c1	.	.	.	-9.3%	2.3%[9.04 µM]	.
CCN(CC)CCNC(C(=O)Nc1cccc(C(C)=O)c1)c1ccccc1 (stereo not given)	-28.8%	12.6µM*	-1.2%	?	11.5%	8.2
O=S(=O)(NCC(c1ccco1)S(=O)(=O)c1ccccc1)c1cc(F)ccc1F (stereo not given)	?	-4.9%	2.6%	?	?	.
c1ccc(-c2cn(-c3ccccc3)c3ncnc(N4CCN(c5ccccc5)CC4)c23)cc1	0.4%	3.2%	7.8%	?	?	.
COc1ccc(CCNC(=S)NCc2ccc(Cl)c(Cl)c2)cc1OC	?	-8.1%	5.5%	?	-2.5%	-85.3*
COc1ccc(S(=O)(=O)NCCc2sc(-c3cccnc3)nc2C)c(F)c1	-1.3%	-20.8%	8.8%	.	.	.
COc1ccc(/C=C/C(=O)Nc2cccc(S(=O)(=O)NC3=NCCCCC3)c2)c(OC)c1	-15.7%	-4.4%	0.7%	11.6µM*	16.4µM*	-17.9
CN(CC(=O)Nc1ccccc1Br)C(=O)c1sccc1-c1ccccc1	-16.1%	-10.6%	1.3%	13µM*	?	2.7
Cc1cc(Nc2ccc(Cl)cc2)nc(-c2ccccc2O)n1	-24.0%	-53.7%	.	25.9µM*	?	-22.6
Cc1ccc(C2=NN(C(=O)c3ccccc3F)C(c3ccccc3F)C2)cc1 (stereo not given)	-12.2%	-19.6%	.	20.6µM*	20.6µM*	-15.6
SMILES	TGFb inhibitor	HepG2 viability	TDP1 inh	DT40 TDP1 no CPT	TDP1 cell CPT	IL1B secr inh
Cc1ccc2nc(-c3ccc(NC(=O)C(F)(F)F)cc3)sc2c1	-10.1%	-26.1%	.	?	-18.2%	.
CC(=O)Nc1cccc(/C(C)=N/NC(=S)NC(C)C)c1	12.2%	-15.2%	0.0%	4.61µM*	3.66µM*	-27.3
Cc1cc(OCc2cc(C(=O)NC(C)c3c(C)nn(C)c3C)no2)cc(C)c1Cl (stereo not given)	11.2µM*	-31.6%	2.5%	?	?	-28.5
Cc1ccc(C)c(NC(=O)COC(=O)c2cc3ccccc3oc2=O)c1	6.1%	-1.3%	-1.5%	9.3%	7.2%	8.6
C[C@@H]1CN=C2N(CCNC(=O)CCC3CCCCC3)[C@H](Cc3ccc(O)cc3)CN21	-1.7%	-0.3%	3.8%	16.4µM*	13µM*	11.6
COc1cc(Nc2nc3c(N)cc(C(F)(F)F)cc3nc2-c2ccccc2)cc(OC)c1OC	0.0%	0.8%	.	13µM*	?	6.8
CC(C)c1cc(C(=O)N2CCCC(N3CCN(c4ccc(F)cc4)CC3)C2)n(C)n1 (stereo not given)	-2.7%	-15.2%	.	?	16.4µM*	16.8
C=C1CCC[C@]2(C)C[C@H]3OC(=O)C(CN4CCOCC4)[C@H]3C[C@@H]12 (stereo not given in full)	?	16.9%	.	?	?	-74.3*
COc1ccc(NC(=O)c2ccco2)cc1NC(=O)COc1ccc(Cl)c(C)c1	-24.6%	-32.1%	1.1%	?	?	.
CCN(CC)CCCNC(=O)c1c(C)oc2ncn(CC(C)C)c(=O)c12	2.8%	-13.5%	-8.5%	-4.1%	8.1%	.
CNc1nnc(Sc2ncccc2[N+](=O)[O-])s1	-5.0%	13.5%	6.2%	16.4µM*	8.2µM*	.
C/C(CCN1CCCCc2nc(C)c(C)cc21)=N\O[C@@H](C)c1cc(-c2c(C)cc(C)cc2C)no1	.	.	9.0%[21 µM]	.	.	.
Cc1ccc(C)c(N2CCN(c3ccc(N4C(=O)COCC4=O)cc3[N+](=O)[O-])CC2)c1	-1.8%	16.4%	5.6%	-8.5%	0.3%	27.5
Cc1nn2c(NCCCN(C)C)c3c(nc2c1-c1ccccc1)CCCC3	?	-26.1%	6.8%	?	?	-21.6
CC(NC(=O)c1ccco1)C(c1cccs1)N1CCN(c2ccccc2F)CC1 (stereo not given)	?	-6.8%	-1.7%	?	?	-15.1
